Assay results as given in PubChem BioAssay (Tox21).
Inconclusive results are not listed. Entries that show only a call come without a potency. Activity calls are given as the source filed them. Calls come from the whole dose curve. Positions of bridges follow the written chain, without caps; N, C: chain ends. Non-standard residues stand in square brackets, D forms with d. Residues, ends and D or L forms follow the SMILES beside them. *: point of attachment. X1 = CC[C@@H](C)[C@@H](N)C1=N[C@H](C(=O)*)CS1; d(aIle) = CC[C@H](C)[C@@H](N)C(=O)O; dOrn = NCCC[C@@H](N)C(=O)O

experiment: qHTS assay to identify small molecule antagonists of the estrogen receptor alpha (ER-alpha) signaling pathway - cell viability counter screen (AID 743074); conditions: ERalpha-bla HEK293 viability, CellTiter-Glo luminescence, 18 h; series mostly up to 69.4 µM;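 note: HEK293 cells carrying ER-alpha-UAS-bla reporter stimulated with 17beta-estradiol; nearly all actives have a fitted effect of over 45% in size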

Row | SMILES | Potency
1 | C/C(=C\C(=O)OCCCCCCCCC(=O)O)C[C@@H]1OC[C@H](C[C@@H]2O[C@H]2[C@@H](C)[C@H](C)O)[C@@H](O)[C@H]1O | inactive
2 | CC(C)[C@H](NC(=O)[C@H](CC(=O)O)NC(=O)[C@H](CCCCN)NC(=O)[C@@H](N)CCCN=C(N)N)C(=O)N[C@@H](Cc1ccc(O)cc1)C(=O)O (H-RKDVY-OH) | inactive
3 | NC(=O)[C@@H]1CCCN1C(=O)[C@H](Cc1cnc[nH]1)NC(=O)[C@@H]1CCC(=O)N1 | inactive
4 | CC[C@H]1OC(=O)[C@H](C)C(=O)[C@H](C)[C@@H](O[C@@H]2O[C@H](C)C[C@H](N(C)C)[C@H]2O)[C@](C)(OC)C[C@@H](C)C(=O)[C@H](C)[C@H]2N(CCCCn3cnc(-c4cccnc4)c3)C(=O)O[C@]12C | inactive
5 | C[N+](C)(C)CCOP(=O)(O)OP(=O)([O-])OC[C@H]1O[C@@H](n2ccc(N)nc2=O)[C@H](O)[C@@H]1O | inactive
6 | Cc1cnc(C(=O)O)c[n+]1[O-] | inactive
7 | C=CC1=C(C(=O)O)N2C(=O)[C@@H](NC(=O)/C(=N/OCC(=O)O)c3csc(N)n3)[C@H]2SC1 (stereo in doubt) | inactive
8 | O=P(O)(O)C(O)(Cn1ccnc1)P(=O)(O)O | inactive
9 | C=CC[N+]1([C@H]2C[C@H]3[C@@H]4CC[C@H]5C[C@H](O)[C@@H](N6CCOCC6)C[C@]5(C)[C@H]4CC[C@]3(C)[C@H]2OC(C)=O)CCCC1 | inactive
10 | CC[C@@H](C)[C@@H](N)C1=N[C@H](C(=O)N[C@@H](CC(C)C)C(=O)N[C@@H](CCC(=O)O)C(=O)N[C@@H](C(=O)N[C@@H]2CCCCNC(=O)[C@@H](CC(N)=O)NC(=O)[C@@H](CC(=O)O)NC(=O)[C@@H](Cc3cnc[nH]3)NC(=O)[C@@H](Cc3ccccc3)NC(=O)[C@@H]([C@H](C)CC)NC(=O)[C@@H](CCCN)NC2=O)[C@@H](C)CC)CS1 (X1-LE[d(aIle)][dK][dOrn][dI][dF][dH][dD][dN]; lactam 4-C) | inactive
11 | Nc1cc(Cl)c(NC2=NCCN2)c(Cl)c1 | inactive
12 | CCOc1ccc(NC(=S)Nc2ccc(OCC)cc2)cc1 | inactive
13 | CCc1ncnc2cc(OC)c(OC)cc12 | inactive
14 | Cc1cc(=O)c(C(=O)N[C@@H](C(=O)N[C@@H]2C(=O)N3C(C(=O)O)=C(CSc4nnnn4C)CS[C@H]23)c2ccc(O)cc2)c[nH]1 | inactive
15 | CC12CCC(C[N+](C)(CCC[N+](C)(C)C)C1)C2(C)C (configuration not stated) | inactive
16 | CN1C(=O)C[C@@H](C(=O)N[C@@H](Cc2cnc[nH]2)C(=O)N2CCC[C@H]2C(N)=O)NC1=O | inactive
17 | COC(=O)[C@H]1[C@H]2C[C@H]3c4[nH]c5ccccc5c4CCN3C[C@H]2CC[C@@H]1O | inactive
18 | CC[C@@H](C)[C@H](N)C(=O)O | inactive
19 | C/C(=C(/CCO)SSCC1CCCO1)N(C=O)Cc1cnc(C)nc1N (configuration not stated) | inactive

Row | SMILES | Potency
20 | C=C(Nc1ccc(OCC)cc1)Nc1ccc(OCC)cc1 | inactive
21 | O=C(O)/C=C/C(=O)Nc1ccc(S(=O)(=O)Nc2nccs2)cc1 | inactive
22 | CC(C)=CCC/C(C)=C/CC/C(C)=C/CC/C(C)=C/CC1=C(C)C(=O)c2ccccc2C1=O | inactive
23 | CO/N=C(\C(=O)N[C@@H]1C(=O)N2C(C(=O)O)=C(CSc3nc(C)c(CC(=O)O)s3)CS[C@H]12)c1csc(N)n1 | inactive
24 | COc1ccc(/C=C/C(=O)O)cc1 | inactive
25 | CO/N=C(\C(=O)N[C@@H]1C(=O)N2C(C(=O)[O-])=C(C[n+]3cccc4c3CCC4)CS[C@H]12)c1csc(N)n1 | inactive
26 | NCC1CCC(C(=O)O)CC1 (configuration not stated) | inactive
27 | CCN(CC)CCOC[C@H]1O[C@@H](O)[C@H](OCCN(CC)CC)[C@@H](O)[C@@H]1O | inactive
28 | CCC(=O)OC(OP(=O)(CCCCc1ccccc1)CC(=O)N1C[C@H](C2CCCCC2)C[C@H]1C(=O)O)C(C)C (some centres not stated) | inactive
29 | CC(C)=CCC/C(C)=C/CC/C(C)=C/CC/C=C(\C)CC/C=C(\C)CCC=C(C)C | inactive
30 | CCCCCCCCCC(=O)NO | inactive
31 | NCCO/C=C/[C@H](N)C(=O)O | inactive
32 | N=C(N)n1cccn1 | inactive
33 | Nc1c(CC(=O)O)cccc1C(=O)c1ccccc1 | inactive
34 | Cc1ccc(C(C)(C)c2ccc(C)cc2)cc1 | inactive
35 | CO[C@H]1C[C@H](O[C@H]2[C@H](C)[C@@H](O[C@@H]3O[C@H](C)C[C@H](N(C)C)[C@H]3O)[C@@H](C)C[C@]3(CO3)C(=O)[C@H](C)[C@@H](O)[C@@H](C)[C@@H](C)OC(=O)[C@@H]2C)O[C@@H](C)[C@@H]1O | inactive
36 | CC[C@H]1OC(=O)C[C@@H](O)[C@H](C)[C@@H](O[C@@H]2O[C@H](C)[C@@H](O[C@H]3C[C@@](C)(O)[C@@H](O)[C@H](C)O3)[C@H](N(C)C)[C@H]2O)[C@@H](CC=O)C[C@@H](C)C(=O)/C=C/C(C)=C/[C@@H]1CO[C@@H]1O[C@H](C)[C@@H](O)[C@@H](OC)[C@H]1OC | inactive
37 | O=C1c2c(O)cccc2[C@H]([C@@H]2O[C@H](CO)[C@@H](O)[C@H](O)[C@H]2O)c2cc(CO)cc(O)c21 | inactive
